# Results from ChEMBL document CHEMBL3433997, “St. Jude Leishmania screening dataset” (2016).
# Target: Glucose transporter (Leishmania mexicana) (UniProt O61059)
# Assay: ST_JUDE_LEISH: Cytotoxicity at 2uM final concentration against transgenic Leishmania Mexicana promastigotes LmGT2 that are glucose transport deficient and complemented with the L. Mexicana glucose transporter 2. Activity is measured by DNA content using SYBR green in vitro
# Assay type: functional
row,Compound,inhibition
1,Ic1cc(Nc2ncnc3ccsc23)ccc1OCc1ccccc1,0.81%
2,c1ccc(-n2ncc(CNCc3ccc(-c4cccc(-c5nc6ccccc6[nH]5)c4)cc3)n2)cc1,-2.38%
3,CC(C)(C)c1ccc(NC(=O)c2ccc(CN3CCCN(Cc4cccc(O)c4)CC3)cc2)cc1,2.02%
4,CC(=O)Nc1ccc(Nc2cc(C)nc(Nc3ccc(NC(C)=O)cc3)n2)cc1,2.71%
5,Cc1ccccc1C1CCN(C2CCC(NC(=O)/C=C/c3ccc(F)c(F)c3)CC2)CC1 (stereo not given),-1.27%
6,COC(=O)c1cccc(CNCc2ccc(-c3ccc(-c4nc5cc(F)ccc5[nH]4)cc3)cc2)c1,4.98%
7,COc1ccc2nccc([C@@H](O)CN3CCC(NC(=O)c4cc5c(F)cc(F)cc5[nH]4)CC3)c2c1,8.41%
8,N=C(NCCCCCCCCNC(=N)Nc1ccc(Cl)cc1)Nc1ccc(Cl)cc1,8.78%
9,CCN(CC)CCN(Cc1ccc(-c2ccc(C(F)(F)F)cc2)cc1)C(=O)Cn1c(CCc2ccc(F)c(F)c2)cc(=O)c2ccccc21,8.28%
10,CN1CCN(c2ccnc3ccc(NC(=O)Nc4ccc(-c5ccncc5)c(C#N)c4)cc23)CC1,-2.77%
11,O=C1NC(c2ccc(N3CCCCCC3)cc2)Nc2ccccc21 (stereo not given),2.21%
12,CN(C)CCNCc1cccc(-c2ccc3c(Nc4ccc(Oc5ccccn5)cc4)ccnc3c2)c1,0.21%
13,Nc1nc(N)c2c(Cc3ccc(Br)cc3)cccc2n1,3.75%
14,CC(C)[C@H](NC(=O)NC1CCC(CCN2C3CCC2CC(OC(=O)C(CO)c2ccccc2)C3)CC1)C(O)(c1ccccc1)c1ccccc1 (stereo not given in full),1.15%
15,CC(C)NCc1ccc(-c2cccc(CN3CCC(c4ccccc4)CC3)c2)c(C(=O)NCC2CCCCC2)c1,8.2%
16,COc1ccc(C(C)Nc2nc(N)c3cc(OC)c(OC)cc3n2)cc1 (stereo not given),4.42%
17,Nc1nc(N)c2nc(C3CC=CCC3)c(N)nc2n1 (stereo not given),-0.04%
18,COc1cccc(-n2ncc3c(N/N=C/c4ccc(CN(C)CCN(C)C)cc4)ncnc32)c1,7.16%
19,Cc1nc2ccc(S(=O)(=O)Nc3ccc(C(=O)N[C@@H](CCC(=O)O)C(=O)O)cc3)cc2c(=O)[nH]1,0.45%
20,Nc1nc(N)c2cc(NC(=O)c3ccc(Cl)c(Cl)c3)ccc2n1,4.8%

row,Compound,inhibition
1,Cc1cc(NCc2ccccc2)nc(NCc2ccccc2)n1,4.43%
2,N#Cc1ccc2[nH]c(-c3cc(-c4cccc(F)c4)cnc3N)nc2c1,3.77%
3,CC(=O)c1ccc(N2CCN(C(=O)Nc3ccc(Cl)cc3)CC2)cc1,8.94%
4,CN1CCC(C(=O)Nc2cccc(-c3ccc(-c4nc5cc(C(F)(F)F)ccc5[nH]4)s3)c2)CC1,6.1%
5,Cc1cc(C2CCN(CCCCNC(=O)c3ccc(NC(=O)c4ccc(Cl)cc4)cc3)CC2)c(C)cc1OCc1ccccn1,0.11%
6,Cc1cccc(OC2CCN(c3ncc(C(=O)NCCCN4CCCC4=O)cc3Cl)CC2)c1,0.99%
7,CN(CCCCN)Cc1ccc(-c2ccc(Cl)cc2)cc1,10.5%
8,O=C(N[C@@H](CC1CCCCC1)C(=O)NCCN1CCCCC1)c1ccc(O)c(-c2cccc(C(F)(F)F)c2)c1,-0.49%
9,Brc1ccsc1-c1nc(NC2CCN(Cc3ccccc3)CC2)no1,-0.38%
10,O=C(/C=C/c1ccc(F)cc1)NC1CCC(CCN2CCc3ccccc3CC2)CC1 (stereo not given),2.76%
11,CN1CCN(c2ccnc3ccc(NC(=O)Cc4ccc(Br)c5ccccc45)cc23)CC1,2.02%
12,NCC(NC(=O)c1ccc(-c2c[nH]c3ncccc23)s1)c1ccccc1 (stereo not given),25.9%
13,Cc1cccc2nc(-c3cccc(-c4ccc(NC(=O)C(C)CN5CCOCC5)cc4)c3)[nH]c12 (stereo not given),4.9%
14,Oc1ccc2nc(NCCCc3ccccc3)nc(NCCc3ccccc3)c2c1,-0.15%
15,COc1ccc(CN2C(=S)N(Cc3ccccc3)C(=O)C2CC(=O)Nc2ccccc2)cc1OC (stereo not given),-2.09%
16,CCOC(=O)C1=C(C)N=c2sc(=Cc3cc(Cl)ccc3O)c(=O)n2C1c1cc(OC)c(OC)cc1Br (stereo not given),11.5%
17,CCN(CC)c1ccc(-c2nc3cc(Cl)cnc3[nH]2)cc1,3.88%
18,COc1ccc(NC(=O)c2csc(-c3cc(NC(=O)c4ccnc(N5CCCC5)c4)ccc3C)c2)cc1N1CCN(C)CC1,-1.28%
19,O=C(NCCc1ccc(O)cc1)n1c2ccccc2c2ccccc21,1.38%
20,Cc1c(C)n(Cc2ccccc2)c2ncnc(OC3CCN(CC(=O)NCC4CC4)CC3)c12,0.21%
